Activity calls are given as the source filed them. Unless noted, no rule for the calls is given here.
Columns and labels:
[1] = anti-His antibody binders, primary screen, artefact control for SMM control protein annotation, biochemical, small-molecule microarray, 635 nm fluorescence (AID 1128); conditions: anti-His Alexa647 antibody binding, higher = more signal;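 also: score merges feature fluorescence with signal-to-noise for each printed compound spot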
[2] = tested on: Human papillomavirus type 1a E7 protein (residues 1-88); test: HPV1a E7 small-molecule binders, primary screen, biochemical, small-molecule microarray, residues 1-88, 635 nm (AID 1129); conditions: small-molecule microarray binding, fluorescence 635 nm; higher = more signal
[3] = target: Focal adhesion kinase 1 (Homo sapiens) (UniProt Q05397); test: small-molecule microarray binders of FAK, primary screen, biochemical, 635/667 nm fluorescence, BSA, DTT (AID 1130); conditions: PTK2 binding, 635 nm fluorescence, higher = more signal;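 also: composite of spot emission at 667 nm and signal to noise over triplicate slides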
[4] = tested on: Fibrinogen (Alexa647-labelled); test: fibrinogen binders on compound microarrays, profiling panel, artefact control for SMM control-protein annotation, biochemical, small-molecule microarray, 635/667 nm fluorescence (AID 1131); conditions: fibrinogen-A647 binding fluorescence, higher = more signal;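 also: z-score merges 667 nm fluorescence with per-spot signal-to-noise over triplicate slides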
[5] = target: Follistatin (Homo sapiens) (UniProt P19883); test: follistatin binders on small-molecule microarrays, primary screen, biochemical, small-molecule microarray, 635/667 nm fluorescence (AID 1132); conditions: FST binding, 635 nm fluorescence, higher = more signal
[6] = target: Fibroblast growth factor 2 (Homo sapiens) (UniProt P09038); test: FGF2 binders on small-molecule microarrays, primary screen, biochemical, small-molecule microarray, 635/667 nm fluorescence (AID 1133); conditions: small-molecule microarray binding, FGF2, fluorescence 635/667; higher = more signal
[7] = mitochondrial membrane potential change in A549 cells, profiling panel, cell-based, JC-1 fluorescence, basal, 24 h, 100 nL (AID 1138); conditions: higher = more signal;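 also: A549 lung adenocarcinoma cells under basal conditions with no added stimulus; test concentration not given here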
Lefty1 = Lefty1 binders on small-molecule microarrays, primary screen, biochemical, small-molecule microarray, 635/667 nm fluorescence (AID 1139); conditions: small-molecule microarray binding, fluorescence 635/667; higher = more signal
[8] = tested on: wheat germ agglutinin (Triticum aestivum), Alexa647-labelled; test: wheat germ agglutinin binders on compound microarrays, profiling panel, artefact control for SMM control-protein annotation, biochemical, small-molecule microarray, 635/667 nm fluorescence (AID 1140); conditions: WGA-A647 binding, 635 nm fluorescence, higher = more signal;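 also: score merges 667 nm feature emission with signal to noise over triplicate slides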
[9] = target: Luciferin 4-monooxygenase (Photinus pyralis) (UniProt P08659); test: firefly luciferase enzyme inhibitors, primary screen, biochemical, luminescence, purified enzyme, 2006 set (AID 1141); conditions: SteadyGlo luminescence, 30 min, higher = more signal, called active from +8 up or from −8 down;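 also: cell-free assay with purified firefly luciferase at 100 ng per well in PBS; test concentration not given here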
[10] = tested on: Wnt5a (protein binding on small-molecule microarray); test: Wnt5a binders on small-molecule microarray, primary screen, biophysical, 635/667 nm fluorescence (AID 1142); conditions: 635 nm fluorescence, higher = more signal;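 also: fluorescence read at 667 nm with signal to noise per printed feature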
[11] = cell viability in Huh7 cells, primary screen, cytotoxicity control for HCV replication inhibitor project, CellTiter-Glo luminescence, basal, 48 h (AID 1143); conditions: Huh7 HCV replicon, higher = more signal, called active from +8 up or from −8 down;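 also: Huh7 hepatoma cells carrying a hepatitis C replication reporter with no stimulus; test concentration not given here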
[12] = P. aeruginosa biofilm formation inhibitors, primary screen, PAO1 strain, BacTiter-Glo luminescence, LB-PBS (AID 1144); conditions: 12 h, higher = more signal
[13] = CREB reporter modulators without forskolin, primary screen, cell-based, PC12, CRE-LacZ reporter, unstimulated (AID 1145); conditions: no forskolin, luminescence, 4.5 h, higher = more signal, called active from +8 up or from −8 down
[14] = CREB reporter modulators under forskolin, primary screen, cell-based, PC12, CRE-LacZ reporter, forskolin-stimulated (AID 1146); conditions: luminescence, 4.5 h, higher = more signal, called active from +8 up or from −8 down;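 also: PC12 cells with 6xCRE LacZ reporter stimulated by forskolin 10 µM; beta-galactosidase reporter signal reflecting CREB driven transcription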
[15] = target: Streptavidin (Streptomyces avidinii) (UniProt P22629); test: streptavidin binders on small-molecule microarray, primary screen, artefact control for SMM compound annotation, biophysical, 635/667 nm fluorescence (AID 1147); conditions: streptavidin binding, higher = more signal;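 also: signal reflects streptavidin binding to arrayed compounds as a control protein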
[16] = small-molecule binders of probe aInhba, primary screen, biochemical, small-molecule microarray, 635/667 nm fluorescence (AID 1148); conditions: higher = more signal;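 also: score merges 667nm spot fluorescence with signal-to-noise for antibody binding to printed compounds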
Torsin-1A (Homo sapiens) [17] = target: Torsin-1A (Homo sapiens) (UniProt O14656); test: torsin A binders from cell lysate, primary screen, small-molecule microarray, wild-type, 635/667 nm (AID 1149); conditions: COS7 hTOR1A-WT lysate, 635 nm fluorescence, higher = more signal
Torsin-1A (Homo sapiens) [18] = target: Torsin-1A (Homo sapiens) (UniProt O14656); test: small-molecule binders of mutant TOR1A in lysate, primary screen, cell lysate, small-molecule microarray, COS7 lysate, 635/667 nm fluorescence (AID 1150); conditions: COS7 hTOR1A mutant lysate, 635 nm fluorescence, higher = more signal;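 also: score pools 667 nm emission and signal to noise measuring lysate protein binding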
[19] = tested on: Sonic hedgehog protein (Shh); test: small-molecule binders of Shh protein, primary screen, biochemical, small-molecule microarray, 635/667 nm fluorescence (AID 1151); conditions: small-molecule microarray binding, 635 nm fluorescence; higher = more signal;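 also: Shh protein binding to compounds spotted on small-molecule microarray slides; score combines spot fluorescence intensity with signal-to-noise across triplicate slides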

Sequence of Focal adhesion kinase 1 (Homo sapiens) (Q05397 whole entry, looked up): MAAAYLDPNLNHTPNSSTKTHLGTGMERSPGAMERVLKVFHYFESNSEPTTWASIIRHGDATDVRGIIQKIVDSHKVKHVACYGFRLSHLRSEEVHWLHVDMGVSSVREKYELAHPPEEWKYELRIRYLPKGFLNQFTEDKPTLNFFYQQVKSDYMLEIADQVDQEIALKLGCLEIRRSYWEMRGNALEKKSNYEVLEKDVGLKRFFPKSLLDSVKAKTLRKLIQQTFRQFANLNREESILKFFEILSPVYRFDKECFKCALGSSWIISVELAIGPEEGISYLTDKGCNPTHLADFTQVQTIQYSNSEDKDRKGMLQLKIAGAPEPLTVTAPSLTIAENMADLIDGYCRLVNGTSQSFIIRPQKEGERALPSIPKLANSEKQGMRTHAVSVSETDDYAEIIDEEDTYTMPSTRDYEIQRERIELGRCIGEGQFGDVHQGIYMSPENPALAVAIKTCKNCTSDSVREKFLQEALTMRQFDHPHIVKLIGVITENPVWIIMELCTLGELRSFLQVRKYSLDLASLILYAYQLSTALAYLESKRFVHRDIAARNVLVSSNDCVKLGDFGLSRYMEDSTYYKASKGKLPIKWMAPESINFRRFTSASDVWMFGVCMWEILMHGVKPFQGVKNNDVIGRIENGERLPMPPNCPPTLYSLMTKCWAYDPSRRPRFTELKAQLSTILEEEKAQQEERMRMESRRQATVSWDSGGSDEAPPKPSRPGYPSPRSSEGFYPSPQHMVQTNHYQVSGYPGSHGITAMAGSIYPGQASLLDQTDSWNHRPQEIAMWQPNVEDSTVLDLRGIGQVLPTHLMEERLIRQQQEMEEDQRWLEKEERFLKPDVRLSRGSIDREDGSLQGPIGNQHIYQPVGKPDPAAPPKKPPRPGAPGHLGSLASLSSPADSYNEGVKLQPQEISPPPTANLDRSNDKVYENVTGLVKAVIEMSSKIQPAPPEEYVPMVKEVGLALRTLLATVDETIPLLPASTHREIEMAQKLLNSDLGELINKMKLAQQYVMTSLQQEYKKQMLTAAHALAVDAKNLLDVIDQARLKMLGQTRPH
Sequence of Fibroblast growth factor 2 (Homo sapiens) (P09038 whole entry, looked up): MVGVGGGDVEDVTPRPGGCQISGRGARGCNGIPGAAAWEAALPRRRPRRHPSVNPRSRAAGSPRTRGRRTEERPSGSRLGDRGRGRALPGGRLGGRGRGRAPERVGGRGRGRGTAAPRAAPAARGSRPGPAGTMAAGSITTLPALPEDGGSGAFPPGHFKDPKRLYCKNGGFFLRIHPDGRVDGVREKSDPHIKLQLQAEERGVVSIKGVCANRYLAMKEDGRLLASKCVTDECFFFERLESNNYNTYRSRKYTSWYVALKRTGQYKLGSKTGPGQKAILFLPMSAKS
Sequence of Torsin-1A (Homo sapiens) (O14656 whole entry, looked up): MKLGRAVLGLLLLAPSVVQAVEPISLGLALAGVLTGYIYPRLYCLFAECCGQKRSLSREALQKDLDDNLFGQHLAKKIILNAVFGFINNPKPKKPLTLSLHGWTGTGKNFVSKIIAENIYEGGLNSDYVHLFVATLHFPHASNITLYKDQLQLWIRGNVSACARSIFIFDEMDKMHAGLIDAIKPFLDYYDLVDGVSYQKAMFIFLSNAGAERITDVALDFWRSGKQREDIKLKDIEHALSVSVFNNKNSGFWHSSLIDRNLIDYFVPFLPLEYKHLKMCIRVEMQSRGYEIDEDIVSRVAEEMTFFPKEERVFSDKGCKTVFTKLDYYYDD
Sequence of Luciferin 4-monooxygenase (Photinus pyralis) (P08659 whole entry, looked up): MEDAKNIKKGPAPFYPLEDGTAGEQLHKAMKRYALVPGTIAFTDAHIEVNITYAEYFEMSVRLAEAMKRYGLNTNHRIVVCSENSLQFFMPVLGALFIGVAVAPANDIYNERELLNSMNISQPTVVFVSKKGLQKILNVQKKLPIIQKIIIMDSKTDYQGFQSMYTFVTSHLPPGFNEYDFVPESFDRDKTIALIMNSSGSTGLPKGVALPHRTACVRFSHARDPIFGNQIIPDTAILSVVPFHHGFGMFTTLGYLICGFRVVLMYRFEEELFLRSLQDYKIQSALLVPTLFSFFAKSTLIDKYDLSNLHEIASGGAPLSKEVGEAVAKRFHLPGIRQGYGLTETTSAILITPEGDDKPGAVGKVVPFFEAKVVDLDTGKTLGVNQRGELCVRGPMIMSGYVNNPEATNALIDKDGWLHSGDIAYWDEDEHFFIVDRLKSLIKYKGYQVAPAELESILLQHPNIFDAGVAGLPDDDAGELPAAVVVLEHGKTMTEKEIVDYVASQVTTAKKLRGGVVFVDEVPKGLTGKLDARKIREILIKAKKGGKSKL
Sequence of Streptavidin (Streptomyces avidinii) (P22629 whole entry, looked up): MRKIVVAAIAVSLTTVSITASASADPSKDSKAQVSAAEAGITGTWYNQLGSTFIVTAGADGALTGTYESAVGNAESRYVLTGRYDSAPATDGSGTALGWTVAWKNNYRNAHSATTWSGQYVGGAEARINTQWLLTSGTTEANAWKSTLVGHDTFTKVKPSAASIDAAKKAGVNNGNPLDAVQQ
Sequence of Follistatin (Homo sapiens) (P19883 whole entry, looked up): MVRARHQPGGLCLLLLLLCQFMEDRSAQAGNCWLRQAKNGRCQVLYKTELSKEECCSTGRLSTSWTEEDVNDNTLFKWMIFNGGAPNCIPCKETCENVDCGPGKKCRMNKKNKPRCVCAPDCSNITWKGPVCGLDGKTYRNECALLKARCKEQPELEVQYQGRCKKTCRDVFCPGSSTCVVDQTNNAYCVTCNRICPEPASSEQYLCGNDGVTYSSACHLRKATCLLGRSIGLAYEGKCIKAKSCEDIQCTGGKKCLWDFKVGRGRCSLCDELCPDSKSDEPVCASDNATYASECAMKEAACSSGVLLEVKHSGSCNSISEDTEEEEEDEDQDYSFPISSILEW

SMILES | composite z-score [1] | composite z-score [2] | composite z-score [3] | composite z-score [4] | composite z-score [5] | composite z-score [6] | z-score [7] | composite z-score (Lefty1) | composite z-score [8] | z-score [9] | composite z-score [10] | z-score [11] | z-score [12] | z-score [13] | z-score [14] | composite z-score [15] | composite z-score [16] | composite z-score (Torsin-1A (Homo sapiens) [17]) | composite z-score (Torsin-1A (Homo sapiens) [18]) | composite z-score [19]
CC(C)c1ccc(NN2C(C(O)Cc3ccccc3)C=CC3C(=O)N(c4ccccc4)C(=O)C32)cc1 (stereo not given) | 0.829 | 1.11 | 1.16 | 0.958 | 1.28 | -0.0551 | -1.24 | 0.441 | 0.797 | -0.959 (inactive) | 0.204 | -0.695 (inactive) | -0.221 (inactive) | 0.243 (inactive) | 2.48 (inactive) | 1.87 | -0.152 | 0.14 | 0.815 | -0.154
COCCOC(=O)N1C(=O)[C@@]2(c3ccccc31)[C@H](c1ccc(OCCO)cc1)N1[C@H](c3ccccc3)[C@H](c3ccccc3)OC(=O)[C@H]1[C@@H]2C(=O)N1CCCCCCC1 | 3.91 | 1.37 | 4.76 | 0.995 | 1.55 | 1.99 | -1.75 | 1.92 | 1.76 | -0.659 (inactive) | 2.44 | -2.59 (inactive) | -0.302 (inactive) | -0.329 (inactive) | 3.39 (inactive) | 4.09 | 2.11 | 3.76 | 3.68 | 2.29
CCCNC(=O)[C@@]1(Sc2ccc(C)cc2)CC(=O)N(C2CCCCC2)[C@@H]1c1ccc(CO)cc1I | 1.53 | 1.2 | 0.996 | 0.146 | -0.182 | 0.128 | 1.04 | -0.351 | 0.73 | -0.0779 (inactive) | 0.108 | -2.76 (inactive) | 0.687 (inactive) | 0.272 (inactive) | 1.38 (inactive) | 0.133 | -0.198 | 0.0272 | 0.197 | -0.158
C=C[C@@H](OC)[C@H](OC(=O)Nc1ccc(SC)cc1)c1ccc(OCCO)cc1 | 2.02 | 0.815 | 0.317 | 0.951 | 1.17 | 0.377 | -1.48 | 0.545 | 0.653 | -2.25 (inactive) | 0.502 | -2.53 (inactive) | -0.918 (inactive) | 9.77 (active) | 0.136 (inactive) | 0.22 | -0.071 | 0.615 | 0.8 | 1.2
CC(C)CNC(=O)[C@@H]1c2ccccc2C(=O)N(C2CCCCC2)[C@H]1c1ccc(CO)cc1 | 0.978 | 0.589 | -0.292 | -0.467 | 0.196 | -0.184 | 1.83 | -0.991 | -0.321 | -1.66 (inactive) | -0.141 | -2.94 (inactive) | -0.466 (inactive) | -0.179 (inactive) | -1.55 (inactive) | -0.285 | -0.101 | 0.146 | -0.0175 | -0.242

From PubChem BioAssay
